# Shown are actives, neighbours in structure and some others; about 2.8% of the full set was active somewhere.
# Pol kappa inh: qHTS for Inhibitors of Polymerase Kappa; DNA polymerase kappa (Homo sapiens), Q9UBT6; purified Pol kappa, fluorescent DNA synthesis assay, 10 min; Potency, µM (doses to about 107 µM), for inactives: at the highest dose activity, negative = inhibition, actives largely listed as inhibitors; 0.53% of 400,000 active; further: potency means the concentration at half of the fitted maximal effect; on the % scale 0 is the no-effect control and ±100 the full control effect
#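 First, compounds were pin-transferred onto 10 nM Pol kappa. After 15 min at room temperature, substrate was added to 50 nM final. Fluorescence was then measured kinetically at 0 and 10 min.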
# PI5P4K alpha inh: qHTS for Inhibitors of phosphatidylinositol 5-phosphate 4-kinase (PI5P4K). PI5P4Kalpha enzyme, ADP-Glo luminescence, 60 min; hits give low values. AID 652105, 2013. max response, %. 1.2% of 330,000 active; active means max response of -50% or lower; inconclusive means between -30% and -50%; inactive means -30% or higher; further: value at the top dose of about 77 µM; on the % scale 0 is the no-effect control and ±100 the full control effect
#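 ADP-Glo luminescence end-point after a 60 min room-temperature kinase reaction. PI5P4Kalpha and substrate in HEPES pH 7.4 buffer with EGTA, 0.1% CHAPS and 5% DMSO; ATP at 5 microM final.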
# Pol eta inh: qHTS for Inhibitors of Polymerase Eta. DNA polymerase eta (Homo sapiens), Q9Y253. recombinant Pol eta, fluorescent DNA replication assay. Potency, µM (titrated, usually from 114 µM), for the others: top-dose activity change, negative = inhibition, actives largely listed as inhibitors. 1.2% of 390,000 active; further: potency means the concentration at half of the fitted maximal effect; on the % scale 0 is the no-effect control and ±100 the full control effect
# Target sequence (Q9Y253 whole entry, looked up): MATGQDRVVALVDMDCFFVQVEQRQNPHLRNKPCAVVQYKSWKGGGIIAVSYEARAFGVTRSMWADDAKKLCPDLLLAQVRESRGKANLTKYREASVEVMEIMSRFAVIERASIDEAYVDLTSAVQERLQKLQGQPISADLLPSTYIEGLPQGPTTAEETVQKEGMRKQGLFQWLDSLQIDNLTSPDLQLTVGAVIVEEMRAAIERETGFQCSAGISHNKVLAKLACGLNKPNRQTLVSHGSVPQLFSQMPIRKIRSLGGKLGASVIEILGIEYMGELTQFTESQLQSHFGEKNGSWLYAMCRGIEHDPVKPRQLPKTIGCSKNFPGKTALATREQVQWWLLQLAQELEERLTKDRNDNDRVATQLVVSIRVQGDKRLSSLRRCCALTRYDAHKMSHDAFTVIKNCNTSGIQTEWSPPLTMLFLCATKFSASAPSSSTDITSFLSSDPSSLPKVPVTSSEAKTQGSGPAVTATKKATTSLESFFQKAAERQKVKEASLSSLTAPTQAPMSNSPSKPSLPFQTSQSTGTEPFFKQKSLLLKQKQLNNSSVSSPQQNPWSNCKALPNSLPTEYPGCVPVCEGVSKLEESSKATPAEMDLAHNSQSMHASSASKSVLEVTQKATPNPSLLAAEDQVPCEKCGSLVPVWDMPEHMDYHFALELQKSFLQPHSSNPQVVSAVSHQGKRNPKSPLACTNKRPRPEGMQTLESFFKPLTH
#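 Pol eta (10 nM) was preincubated with compounds for 15 min at room temperature, after which fluorescent replication substrate (50 nM final) was added to start the reaction. Fluorescence was read kinetically at 0 and 10 min.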
# FEN1 inhibitor: qHTS Assay for the Inhibitors of Human Flap endonuclease 1 (FEN1); P39748; Recombinant FEN1 flap cleavage, fluorescence, 15 min; Potency, µM (highest dose often 114 µM), without a hit: top-dose activity change, negative = inhibition, hits mostly inhibitors; 0.35% of 390,000 active; further: potency means the concentration at half of the fitted maximal effect; on the % scale 0 is the no-effect control and ±100 the full control effect; nearly all actives have a fitted effect of over 65% in size
#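 Compounds are tested as a concentration series against 10 nM FEN1; after a 15 min room-temperature preincubation, 50 nM substrate starts cleavage, with plate reads at 0 and 15 min. Normalized responses are fitted by a Hill equation.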
# POLB inh: qHTS Assay for Inhibitors of DNA Polymerase Beta. Potency, µM (top dose mostly 114 µM), for the others: at the top dose activity change, negative = inhibition, actives largely listed as inhibitors. 1.3% of 340,000 active. Pol beta primer extension/strand displacement, fluorescence kinetic. AID 485314, 2010; further: potency means the concentration at half of the fitted maximal effect; on the % scale 0 is the no-effect control and ±100 the full control effect
#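 Enzyme-only controls used 10 nM Pol beta; buffer lacking enzyme served as negative control. Compound preincubated 15 min, then 50 nM substrate added; 0 and 10 min reads at room temperature.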
# Pol iota inh: qHTS for Inhibitors of Polymerase Iota; AID 588590, 2011; Pol iota fluorescent replication assay, 10 min; Potency, µM (series often up to 115 µM), without a hit: at the top dose activity, negative = inhibition, usual class: inhibitors; 1% of 390,000 active; DNA polymerase iota (Homo sapiens), Q9UNA4; further: potency means the concentration at half of the fitted maximal effect
#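 Pol iota at 10 nM preincubated 15 min with compounds at room temperature; reaction started with fluorescent substrate, 50 nM final. Fluorescence read kinetically at 0 and 10 min; buffer-only wells as negative control.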
# The depositor's hits bear a star; u = inconclusive; x = no result given; [ ] = another dose, or the depositor's remark. Unless noted, the call rests on the fitted dose curve; in most records, active means well fitted curve in the direction sought with a large enough effect; inconclusive means small, poorly fitted or top-dose-only effect, or another doubt; inactive means no such curve, though single readings can be large; an effect the other way counts as inactive or inconclusive.
SMILES,Pol kappa inh,PI5P4K alpha inh,Pol eta inh,FEN1 inhibitor,POLB inh,Pol iota inh
Cc1ccc(S(=O)(=O)Oc2cccc(/C=N/Nc3ccc(C(=O)O)cc3)c2)cc1,5.2%,-6.3,79.4µM*,-23.0%,-9.2%,1.0%
Nc1ccc2ccc(O)cc2c1,u,-19.3,50.1µM*,u,x,u
COC(=O)Cc1ccc(NC(=O)c2ccc(NC(=O)c3ccco3)cc2)cc1,0.6%,-4.3,-1.6%,2.7%,-23.4%,65.3%
COc1cc(C(=O)N/N=C/c2ccc3c(c2)c2ccccc2n3C)ccc1O,u,-17.9,15.8µM*,-24.0%,25.1µM*,17.8µM*
O=C(O)c1[nH]c2ccccc2c1C(c1c(F)cccc1Cl)c1c(C(=O)O)[nH]c2ccccc12,-27.1%,-4.8,-2.9%,-1.5%,-29.4%,1.9%
O=C(Nc1ccc2c(c1)OCO2)c1cc2ncc(Br)cn2n1,-41.1%,u,3.55µM*,-15.1%,28.2µM*,u
Cc1ccc(C(=O)N2CCN(c3nc4ccccc4n3C)CC2)cc1,0.0%,10.4,-3.5%,16.4%,22.5%,13.8%
CCCCCCCCCCCCCCCCCCNC(=O)OCC(COP(=O)([O-])OCC[n+]1ccsc1)OC (stereo unspecified),-11.9%[60.1 µM],x,-4.5%[57.1 µM],x,17.5%[57.1 µM],1.0%[58.9 µM]
c1ccc(-c2nc(-c3ccco3)n3ccccc23)cc1,-8.0%,u,u,-22.5%,35.5µM*,-6.4%
Nc1nonc1-c1nc2ccccc2n1CC(=O)Nc1ccccc1C(=O)O,-15.0%,x,-6.1%,1.6%,-1.2%,8.0%
O=C(N/N=C/c1ccc([N+](=O)[O-])o1)c1ccc2c(c1)OCO2,-21.3%,-8.0,-6.7%,-8.8%,39.8µM*,u
COc1ccc(OCC(O)CN2CCNCC2)cc1 (stereo unspecified),-13.2%,-2.9,-6.7%,-0.5%,-0.2%,141.9%
O=C1C2CC=CCC2C(=O)N1Cc1ccccc1 (stereo unspecified),-6.8%,x,-4.0%,-1.6%,1.3%,-0.8%
O=[N+]([O-])c1ccc(-[n+]2ccc3ccccc3c2)c([N+](=O)[O-])c1,79.4µM*,u,-24.6%,-20.6%,x,u
Cc1c(C(=O)NCc2cccc(Br)c2)oc2ccc3c(c12)C(=O)CC(C)(C)O3,u,x,x,89.1µM*,7.8%,79.4µM*
O=[N+]([O-])c1cc2c(cc1/C=N/NS(=O)(=O)c1ccc(Br)cc1)OCO2,-30.1%,-20.9,u,50.1µM*,3.2%,55.0%
Cc1cccc(N=C2NC(=O)/C(=C/c3cccnc3)S2)c1C,3.0%,-22.0,-2.1%,-20.5%,2.7%,u
Oc1ccc(/C=N/n2c(-c3ccccc3)n[nH]c2=S)cc1Br,-5.1%,-52.6*,-17.3%,15.3%,1.9%,-11.7%
NS(=O)(=O)c1ccc(-c2ccc(C=O)o2)cc1,-6.1%,-5.0,-8.9%,-3.8%,-28.7%,51.0%
O=C1CCC[C@@H]2CC(NCc3ccc(Cl)c(Cl)c3)C[C@@H]3CCN1[C@H]23 (stereo partly specified),-13.8%[60.1 µM],x,x,x,x,x
COc1cc2c(NC3CCN(C)CC3)nc(N3CCCN(C)CC3)nc2cc1OCC1CCNCC1,0.0%,x,x,10µM*,x,u
CCOC(=O)C1=C(c2ccccc2)N=c2s/c(=C\c3ccco3)c(=O)n2C1c1cccs1 (stereo unspecified),u,x,79.4µM*,-17.3%,10µM*,20µM*
CCOc1ccc(N=CC2=C(O)CC(c3ccco3)CC2=O)cc1 (stereo unspecified),-9.8%,6.7,-14.4%,3.8%,-18.9%,22.6%
COc1cc(NS(=O)(=O)c2ccc(NC(=S)NC(=O)c3sc4ccccc4c3Cl)cc2)ncn1,-13.5%,u,25.1µM*,u,-22.9%,u
